Source: PubChem BioAssay
Rows were chosen to be rich in hits. Some 2.6% of all compounds tested hit in one or more screens of this group.
TROY NFkB inh: TROY signaling inhibition; AID 1347056; Q293 LMP1-TROYcd NF-kB luciferase reporter, 4 h; inhibition, % at 10 µM; 0.98% of 360,000 active;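 active = compounds whose plate-normalised and pattern-corrected inhibition of the luciferase reporter signal at the single screening dose is 50% or more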
TWEAK Fn14 block: TWEAK-Fn14 signaling inhibition; inhibition, % at 10 µM; 2% of 360,000 active; TWEAK-stimulated Fn14 reporter cells, luciferase luminescence, 8 h; AID 1159606; in the data active = inhibition above about 50%
LGR2 antag: Drosophila LGR2 receptor signaling inhibition; HEK293 LGR2, CRE-luciferase, bursicon-stimulated, 4 h; inhibition, % at 9.99 µM; 0.35% of 380,000 active;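 active = drop in luminescence signal, shown as inhibition above about 50% in the replicate tests, limit read from the data, passing the limit was not always enough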;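 also: agonist challenge used bursicon conditioned medium at about half maximal strength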
LMP1 NFkB inh: inhibitors of Epstein-Barr LMP1-induced NF-kappaB reporter. LMP1-induced NF-kappaB luciferase reporter cells, luminescence. inhibition, % at 12.5 µM. 0.69% of 350,000 active; in the data active = inhibition above about 41%;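 also: 0% = neutral control wells and 100% = reference inhibitor control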
EWS-Fli block: EWS/Fli transcriptional activity inhibition. A673 NR0B1-luciferase reporter, viability-normalised. inhibition, % at 12.6 µM. 0.67% of 350,000 active. AID 651661;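 active = mean inhibition of at least 50% after viability correction, with every replicate also passing that limit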;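 also: firefly luciferase signal divided by Alamar Blue viability fluorescence both relative to DMSO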
An asterisk follows results filed as active; nt = no result given.

SMILES	TROY NFkB inh	TWEAK Fn14 block	LGR2 antag	LMP1 NFkB inh	EWS-Fli block
CCN(CC)CCN(C(=O)c1ccccc1OC)c1nc2ccc(F)cc2s1	76*	-27	-16	-2	-10
CCCNC(=O)C[C@H]1CC[C@@H]2[C@H](COc3ccc(NC(=O)c4ccc(C(F)(F)F)cc4)cc3C(=O)N2C)O1	nt	nt	-3	nt	-22
COc1ccc(C2(C#N)CCC(=O)N2c2ccccc2)cc1 (stereo not drawn)	52*	-17	nt	5	-4
C[C@H](CO)N1C[C@H](C)[C@@H](CN(C)Cc2ccc3c(c2)OCO3)Oc2c(NC(=O)Nc3ccc(C(F)(F)F)cc3)cccc2C1=O	nt	nt	60*	nt	6
Cn1nnnc1Sc1ncnc2scc(-c3cccc4c3sc3ccccc34)c12	-9	25	32	-18	11
COc1ccc(N=CC2=C(O)c3ccccc3C2=O)cc1	74*	98*	nt	37	nt
Cc1ccc(C2(c3ccccc3)NC(=O)N(CC(=O)NCc3ccccc3)C2=O)cc1C (stereo not drawn)	0	13	-5	70*	-73
Nc1ncnc2c1C1(CCCCC1)Cc1ccccc1-2	59*	59*	11	8	nt
Cc1nn(Cc2ccccc2Cl)c2sc(C(=O)Nc3nccs3)cc12	23	19	-21	-13	nt
CCOC(=O)C1=C(C)NC(=O)NC1c1ccc(OCC(N)=O)cc1 (stereo not drawn)	nt	79*	nt	2	nt
NC(=O)C1(N2CCCCC2)CCN(C(=O)c2ccc(-n3cnnn3)cc2)CC1	-7	-1	nt	64*	nt
O=C(Cc1ccccc1Cl)Nc1cccc(S(=O)(=O)N2CCOCC2)c1	81*	90*	7	-3	10
O=S(=O)(Nc1cc(Sc2ncn[nH]2)c(O)c2ccccc12)c1ccccc1	62*	95*	97*	1	38
O=C(NC1CCCC1)N1CC(=O)N2[C@H](CO)[C@H](c3ccc(-c4cccnc4)cc3)[C@@H]2C1	nt	nt	-1	nt	-40
COc1ccccc1C(=O)Nc1nnc(SCC(=O)NCc2ccco2)s1	3	36	nt	1	nt
Cc1cc(NC(=O)COc2ccc(N(C)S(=O)(=O)c3ccccc3)cc2)no1	4	12	nt	-5	nt
Cc1ccc(S(=O)(=O)N(CCCN2CCCC2=O)Cc2cc3c(C)ccc(C)c3[nH]c2=O)cc1	-14	3	nt	7	nt
O=C(CSC(=S)N1CCCCC1)c1ccccc1	50*	72*	67*	5	64*
Cc1noc(C)c1NC(=O)Nc1ccc2c(c1)CC(=O)N([C@H](C)CO)C[C@H](C)[C@@H](CN(C)S(C)(=O)=O)O2	nt	nt	-4	nt	nt
O=C(NC1CCCCC1)c1sc(=S)n2c1[nH]c(=O)c1ccccc12	60*	-12	nt	-13	nt
C[C@@H]1CN([C@H](C)CO)C(=O)c2cc(C3=CCCCC3)cnc2O[C@H]1CN(C)C(=O)c1ccncc1	nt	nt	28	nt	-16
Cc1cc2[nH]c3ccccc3c2c(C)n1	13	31	-7	5	4
Cc1cccc(C(=O)N2CCC(c3nc(-c4ccc(S(=O)(=O)N5CCOCC5)cc4)no3)CC2)c1	12	2	nt	-8	nt
CC(=O)Nc1cc(-c2cccc(C(=O)NCCN(C)C)c2)cn2c(-c3ccccc3)cnc12	-11	-59	0	nt	-5
C[C@@H]1CN([C@H](C)CO)C(=O)c2cc(NC(=O)Nc3ccccc3)ccc2O[C@@H]1CN(C)S(=O)(=O)c1ccc(Cl)cc1	nt	nt	4	nt	13
SMILES	TROY NFkB inh	TWEAK Fn14 block	LGR2 antag	LMP1 NFkB inh	EWS-Fli block
C[C@@H]1CN([C@@H](C)CO)C(=O)c2cc(NC(=O)Cc3ccccc3)ccc2O[C@@H]1CN(C)Cc1ccncc1	nt	nt	-3	nt	3
COc1ccc(N=C2C(=Nc3ccc(OC)cc3)N(c3ccc(N(C)C)cc3)C(=S)N2c2ccc(OC)cc2)cc1	-22	-115	-1	-93	27
COc1ccc(-c2nn(C)c3sc(C(=O)NCc4ccco4)cc23)cc1OC	2	-10	nt	0	nt
COc1cccc(/C=N/Nc2nc3ccccc3[nH]2)c1O	-17	24	-41	83*	-56
Cc1cc2oc(=O)cc(CN3CCN(c4ccccc4)CC3)c2cc1Cl	-1	-10	12	nt	-9
O=C(CS(=O)(=O)c1ccccc1)CS(=O)(=O)c1ccccc1	nt	nt	-4	nt	-2
Nc1nonc1-c1nc2ccccc2n1Cc1ccc(F)cc1Cl	54*	-24	nt	-18	nt
